# Hits are enriched below; roughly 4% of the tested compounds scored in any of these assays.
# PK Bst: alters activity of Bacillus stearothermophilus pyruvate kinase | 51,000 tested, 1.2% active | Potency, µM | purified pyruvate kinase, luminescence ATP production; ribose 5-phosphate activator present at AC10; in the data active = potency below about 11 µM; inconclusive = mostly about 12 µM to 25 µM;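 the screen sought inhibitors and activators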
# Luciferase inh: firefly luciferase inhibition | P08659 | purified firefly luciferase, luminescence, 8 min | Potency, µM (series often up to 57.1 µM), usual class: inhibitors | 72,000 tested, 2.2% active | AID 411; also: nearly all actives have a fitted effect of over 40% in size
#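 Titration-based qHTS; buffer 50 mM imidazole pH 7.2, 50 mM KCl, 7 mM MgCl2, 10 uM ATP, 0.01% Tween 20, 0.05% BSA; luciferase/luciferin detector mix added after compound; 8 min, ambient; luminescence.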
# Caspase-7 inhib: caspase-7 (human) inhibition, allosteric or competitive | P55210 | recombinant caspase-7, Ac-DEVD-AFC fluorescence rate | Potency, µM (highest dose often 57.5 µM), hits mostly inhibitors | 75,000 tested, 0.02% active | AID 889; active = well fitted inhibition curve with a large enough effect in the main read-out, with a control signal flat, not every such curve was filed as active; inconclusive = small, poorly fitted or top-dose-only effect, or a change in a side signal
# Caspase-1 inhib: caspase-1 (human) inhibition, allosteric or competitive | 75,000 tested, 0.03% active | P29466 | Caspase-1 enzyme, Ac-WEHD-AFC fluorogenic rate | Potency, µM (titrated, usually from 57.5 µM), most hits filed as inhibitors | AID 900
# Tau filament bind: binds recombinant human tau filaments | recombinant tau filaments, thioflavin S fluorescence, 15 h; filaments grown with octadecylsulfate alongside compound | Potency, µM (highest dose often 57.1 µM) | 71,000 tested, 2% active;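 also: actives lower thioflavin S fluorescence by blocking filaments or displacing dye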
#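 Quantitative HTS: thioflavine S signal from ODS-induced tau filaments, excited at 450 nm, emission 510 nm. Conditions: 1 uM tau, 30 uM ODS, 15 h at 37 C, pH 7.4.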
# Numbers stand for hits; 0 = inactive; ? = inconclusive; - = not tested or not shown; [ ] = another dose, or the depositor's remark. Unless noted, calls follow the shape of the dose curve; as a rule, active = well fitted curve in the direction sought with a large enough effect; inconclusive = small, poorly fitted or top-dose-only effect, or another doubt; inactive = no such curve, though single readings can be large; an effect the other way counts as inactive or inconclusive.
SMILES,PK Bst,Luciferase inh,Caspase-7 inhib,Caspase-1 inhib,Tau filament bind
CCOC(=O)C1=C(C)NC2=C(C(=O)c3ccccc32)C1c1cccnc1 (centres undefined),0,0,0,0,3.16µM
O=C(CSc1nnnn1-c1ccccc1)NC(=O)Nc1ccc2c(c1)OCCO2,-,15.8µM,0,0,0
CCCCC(CC)COC(=O)C(C#N)=C(c1ccccc1)c1ccccc1 (centres undefined),-,-,0,0,31.6µM
COc1cccc(NC(=O)c2cccs2)c1,-,?,0,0,0
O=C(NC1CCN(Cc2ccccc2)CC1)C1CCCN(S(=O)(=O)c2cccc3nonc23)C1 (centres undefined),0,0,0,0,15.8µM
CN(C)CC(=O)c1ccc(-c2ccccc2)cc1,-,0,0,0,25.1µM
O=c1c2c3c(sc2ncn1/N=C/c1ccco1)CCCC3,-,0,0,0,0
CCCCc1c(O)c2ccccc2[nH]c1=O,0,0,0,0,0
Brc1ccc2ncnc(Nc3ccc(N4CCOCC4)cc3)c2c1,-,0,0,0,15.8µM
N#Cc1ccc(CN2CCCC3(CCN(S(=O)(=O)c4ccccc4)CC3)C2)cc1,-,0[11.4 µM],0,0,0
CCOC(=O)c1ccc(NCc2nc3ccccc3[nH]2)cc1,-,15.8µM,0,0,0
COc1ccc(Br)cc1CNC(=O)C1CCN(S(=O)(=O)N2CCCC2)CC1,0,0,0,0,0
Cc1ccc2c(Cl)cc(Cl)c(OCC(=O)NC(=O)NCc3ccco3)c2n1,3.05,0,0,0,0
COc1ccc(Nc2cc(C)nc3ccccc23)cc1,0,0,-,-,-
Brc1ccc2nc(CSc3ncn[nH]3)cn2c1,0,25.1µM,0,0,0
Cc1ccc2nc(-c3cccc(NC(=O)c4ccc5c(c4)OCCO5)c3)oc2c1,-,?,0,0,0
COc1cc(C2c3[nH]c4ccccc4c3CC3C(=O)N4C(Cc5c([nH]c6ccccc56)C4c4cc(OC)c(OC)c(OC)c4)C(=O)N32)cc(OC)c1OC (centres undefined),-,-,0[11.5 µM],0[11.5 µM],-
CN(C)S(=O)(=O)c1ccc(Nc2ccc(O)c3c2C(=O)c2c([N+](=O)[O-])ccc(O)c2C3=O)cc1,-,0[11.4 µM],0[11.5 µM],0[11.5 µM],1µM
COc1ccc(Br)cc1CNc1ccc(O)cc1,0,0,0,?,31.6µM
O=C(O)c1cc(-c2cccs2)nc2cc3c(cc12)OCCO3,-,15.8µM,?,-,0
O=C(Nc1ccc2oc(-c3ccncc3)nc2c1)c1ccccc1F,-,0,0,0,0
CC1(C)c2ssc(=S)c2-c2ccccc2N1C(=O)c1ccco1,0,0,0,0,3.16µM
COc1ccc(-c2nc(-c3cccc(C)c3)no2)cc1OC,0,0,0,0,0
CC(C)(C)c1csc(NC(=O)c2ccc(Cl)s2)n1,0,15.8µM,0,0,0
COc1ccccc1-c1noc(-c2ccco2)n1,-,20µM,0,0,0
SMILES,PK Bst,Luciferase inh,Caspase-7 inhib,Caspase-1 inhib,Tau filament bind
O=C(O)[C@H]1C[C@H](C(=O)O)N1,-,0,0,0,0
CCc1cc2c(nc1CC)CCN(CC/C(C)=N/O[C@@H](C)c1cn([C@@H]3COC[C@@H]3O)nn1)C2,-,0[11.4 µM],0[11.5 µM],0[11.5 µM],-
CC(=O)c1cccc(NC(=O)c2cnn3ccccc23)c1,-,12.6µM,0,0,0
CCN(CC)c1ccc(NC(=O)c2ccco2)c(C)c1,0,0,0,0,0
COc1ccc(N2CCN(Cc3nc4c(c(=O)n(C)c(=O)n4C)n3CCc3ccccc3)CC2)cc1,-,0,0,0,12.6µM
Cc1ccccc1-c1nnc(-c2ccccc2)o1,-,12.6µM,0,0,0
CCOC(=O)c1ccc(Nc2cc(C)nc(N3CCOCC3)n2)cc1,1.52,0,0,0,0
Cc1occc1C(=O)Nc1nnc(C(F)(F)F)s1,0,0,0,0,0
Fc1ccc(-c2nc3n(n2)Cc2ccccc2-3)cc1,2.51,3.98µM,0,0,0
O=C1CCC[C@@H](C(C(=O)OCc2ccccc2)C(=O)OCc2ccccc2)C1,-,0[11.4 µM],0[11.5 µM],0[11.5 µM],-
O=C(Nc1ccc2c(c1)OCO2)c1noc2c1CCCCC2,?,7.94µM,0,0,0
COc1ccc(-c2nc(-c3ccccc3OC)no2)cc1OC,0,15.8µM,0,0,0
COc1cc(C(Nc2ccccn2)c2ccc3ccc(C)nc3c2O)cc(OC)c1O (centres undefined),0,0,0,?,12.6µM
CCOC(=O)CSc1nnc(-c2ccc(Cl)cc2Cl)o1,-,12.6µM,0,0,0
CCOC(=O)CC(=O)CSc1nc2c(cc1C#N)CCCCC2,?,10µM,-,-,-
CCN1C(=O)[C@H]2[C@H]3[C@H](O)[C@H](O)C/C(=N/NC(=O)OCc4ccccc4)[C@@H]3CC[C@@H]2C1=O,-,0[11.4 µM],0[11.5 µM],0[11.5 µM],-
CCN(CC)c1ccc(NC(=O)c2ccccc2F)cc1,0,15.8µM,0,0,?
CC(C)CCCC(C)C1CCC2C3CC=C4CC(O)CC[C@@]4(C)C3CC[C@@]12C (some centres undefined),-,-,0,0,-
O=C(Nc1ccc2oc(-c3ccncc3)nc2c1)c1cccs1,3.58,0,0,?,0
O=C(NC1=NCCS1)c1ccc(OCC2CCCO2)cc1 (centres undefined),-,25.1µM,0,0,0
O=P(O)(CCP(=O)(O)c1ccccc1)c1ccccc1,-,0[11.4 µM],0[11.5 µM],0[11.5 µM],0[11.4 µM]
CC(=O)OCC1OC(C#Cc2ccc(Br)cc2)C=CC1OC(C)=O (centres undefined),-,-,0[11.5 µM],0[11.5 µM],-
c1ccc(-c2noc(-c3cccnc3)n2)nc1,-,?,0,0,0
CCN(c1nc(N)c(C(=O)N=C(N)N)nc1Cl)C(C)C,-,0,0,0,0
CC(=O)c1ccc(NC(=O)c2noc3c2CCCCC3)cc1,0,?,0,0,0
SMILES,PK Bst,Luciferase inh,Caspase-7 inhib,Caspase-1 inhib,Tau filament bind
Cc1onc(-c2c(Cl)cccc2Cl)c1C(=O)Nc1ccc2c(c1)OCO2,-,0,0,0,3.16µM
COc1ccc(OC)c(NC(=O)c2cc3ccccc3o2)c1,-,0,0,0,0
Cc1noc(C)c1C(=O)N1CCC2(CC1)CN(C(=O)Nc1cccc(F)c1)C2,-,0[11.4 µM],0,0,0
CC(C)CCNC(=O)c1cnn2c(C(F)(F)F)cc(-c3ccco3)nc12,0,0,?,-,15.8µM
CCCc1cc(C(=O)Nc2sc3c(c2C#N)CCC3)no1,-,0,0,0,0
CC(C)c1cc(C(=O)Nc2ccc3c(c2)OCO3)no1,-,7.94µM,0,0,12.6µM
Cc1ccccc1NC(=O)Cn1c(C)nc2ccc(NC(=O)C3CC3)cc2c1=O,0,0,0,0,0
CN(C)C[C@H]1CCC2=C(C1=O)C(c1ccc(Cl)c(Cl)c1)C1=C(CC[C@H](CN(C)C)C1=O)O2,-,0[11.4 µM],0[11.5 µM],0[11.5 µM],0[11.4 µM]
C[C@H](N)C1CCC(C(=O)Nc2ccncc2)CC1 (some centres undefined),-,0,0,0,0
O=C(NC1CCCC1)c1cnn2c(C(F)(F)F)cc(-c3ccco3)nc12,0,0,?,-,?
COc1ccc(N(CC(O)CN2CCCCC2)S(=O)(=O)c2ccc(C)cc2)cc1 (centres undefined),0,0,0,0,0
CCc1ccc2nc(NC3=NCN(CCCN4CCOCC4)CN3)nc(C)c2c1,-,0,0,0,0
CC(C)C(=O)Nc1ccc(-c2nc3cccnc3o2)cc1,-,5.01µM,0,0,0
CC(=O)NC1=C(OS(=O)(=O)c2ccc(C)cc2)CN(C)C1=O,-,0[11.4 µM],0[11.5 µM],0[11.5 µM],0[11.4 µM]
Cc1cc(C(=O)Nc2sc3c(c2C#N)CCCCC3)cs1,0,15.8µM,0,0,0
CN(C)S(=O)(=O)c1cccc(C(=O)NCCc2ccccc2)c1,0,12.6µM,0,0,0
CCCCOc1ccc(-c2nnc(N)s2)cc1,0,0,-,-,-

# Screening results as filed in PubChem.
